Shown are actives, neighbours in structure and some others; about 12% of the full set was active somewhere.
RORg inh – inhibitors of mouse ROR gamma transcriptional activity; P51450; Drosophila S2 Gal4-RORgamma UAS-luciferase reporter, 20 h; Potency, µM (series often up to 53.6 µM), hits mostly inhibitors; actives 5.4% (n = 310,000); AID 2551; further: nearly all actives have a fitted effect of over 60% in size
Target sequence (P51450 whole entry, looked up, the tested form may be a part): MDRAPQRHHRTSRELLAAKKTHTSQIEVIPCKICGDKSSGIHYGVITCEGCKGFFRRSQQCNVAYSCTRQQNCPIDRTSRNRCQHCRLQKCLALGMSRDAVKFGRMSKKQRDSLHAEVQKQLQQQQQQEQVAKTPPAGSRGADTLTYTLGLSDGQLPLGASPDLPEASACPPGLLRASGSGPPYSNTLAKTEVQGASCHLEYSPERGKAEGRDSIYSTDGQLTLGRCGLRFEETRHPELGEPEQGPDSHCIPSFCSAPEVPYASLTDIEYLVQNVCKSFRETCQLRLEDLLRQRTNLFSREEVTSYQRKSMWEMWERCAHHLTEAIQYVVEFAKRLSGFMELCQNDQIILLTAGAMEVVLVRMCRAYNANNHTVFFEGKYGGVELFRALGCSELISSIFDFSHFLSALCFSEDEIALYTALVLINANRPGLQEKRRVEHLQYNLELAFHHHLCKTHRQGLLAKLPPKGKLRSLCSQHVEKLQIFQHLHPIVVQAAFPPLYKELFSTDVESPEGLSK
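Compounds are pin-transferred onto Drosophila Schneider cells expressing a copper-inducible Gal4–ROR gamma transactivation domain fusion. After 1 hr, copper sulfate is added to 700 uM final; luciferase is read 20 hr later.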
PLK1 PBD block – PLK1 (human) polo-box domain binding inhibition | Potency, µM, most hits filed as inhibitors | Plk1 PBD binding of FITC phosphopeptide, fluorescence polarization | AID 720504 | actives 2.8% (n = 360,000) | P53350; further: series mostly up to about 57 µM; nearly all actives have a fitted effect of over 65% in size
Gal4-VP16 FLuc – counter-screen for ROR gamma inhibitors: Gal4-VP16 reporter; Drosophila S2 Gal4-VP16 UAS-luciferase, luminescence, 20 h; Potency, µM (highest dose often 53.6 µM), most hits filed as inhibitors; actives 3.5% (n = 310,000); AID 2546;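 further: Gal4-VP16 expression switched on by copper sulfate through the metallothionein promoter; nearly all actives have a fitted effect of over 50% in size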
Sfp inh – blocks B. subtilis Sfp PPTase activity. Q9F4F7. Biochemical Sfp PPTase activity, qHTS. Potency, µM, most hits filed as inhibitors. actives 3.5% (n = 310,000);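 further: the enzyme is Sfp with the accession as filed and its product quenches rhodamine fluorescence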
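Compounds were incubated with enzyme (final 15 nM) for 15 min at room temperature before substrate addition started the reaction. Fluorescence at 525 nm excitation, 598 nm emission was recorded immediately and after 30 minutes.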
ALDH1A1 block – inhibitors of human aldehyde dehydrogenase 1A1. P00352. Purified ALDH1A1, NADH fluorescence, propionaldehyde substrate. Potency, µM (top dose mostly 75.3 µM), hits mostly inhibitors. actives 7.3% (n = 220,000). AID 1030; active means well fitted inhibition curve with a large enough effect, not every such curve was filed as active; inconclusive means small, poorly fitted or top-dose-only effect, or another doubt; inactive means no such curve, though single readings can be large or run the other way
A number is an active result; 0 = inactive; ? = inconclusive; - = no result given; ! = a repeat was not active; [ ] = another dose, or the depositor's remark. Unless noted, the call rests on the fitted dose curve; in most records, active means well fitted curve in the direction sought with a large enough effect; inconclusive means small, poorly fitted or top-dose-only effect, or another doubt; inactive means no such curve, though single readings can be large; an effect the other way counts as inactive or inconclusive.

SMILES	RORg inh	PLK1 PBD block	Gal4-VP16 FLuc	Sfp inh	ALDH1A1 block
O=C(NCc1ccc(F)cc1)c1cccc2c1C(=O)N(Cc1cccnc1)C2	0	27µM	0	0	0
Cc1ccc(S(=O)(=O)N(CC(=O)N/N=C/c2ccccc2C(=O)O)c2cc(Cl)cc(Cl)c2)cc1	0	42µM	0	0	0
Cc1ccc(CSC2=NCCN2C(=O)c2ccc([N+](=O)[O-])cc2)cc1	0	0	0	0	15.8µM
Cc1scc(C(=O)Nc2ccon2)c1-c1ccccc1	0	0	0	0	28µM
CCCNC(=O)c1ccc(C2SCC(=O)N2Cc2ccccc2)cc1 (stereo not drawn)	0	0	0	0	0
CCOc1ccccc1-c1ccc(C(=O)O)o1	0	-	0	0	?
CSCc1cc(N2CCCC2)nc(-c2ccccc2)n1	?	0	0	0	0
CC(C)CN1CCc2nc(-c3ccccc3)c3c(c2CC1)COC(C)C3 (stereo not drawn)	0[10 µM]	-	0[10 µM]	0	0[13.5 µM]
CC(C)(C)C1CCC2(CC1)C(C#N)=C(SCC(=O)Nc1ccccc1)NC(=O)C2C#N (stereo not drawn)	0	0	?	0	8.91µM
Cc1c(C)c2ccc(OCC(=O)Nc3ccccc3C(N)=O)cc2oc1=O	0	0	0	0	-
Cn1cc(-c2nc3cncnc3n(C3CC3)c2=O)c2ccccc21	0	-	0	0	0
CCCN1C(=O)c2cc(C(=O)O)ccc2C1O (stereo not drawn)	0	0	0	0	0
COc1ccccc1CNC(=O)C1CCN(S(=O)(=O)c2ccc(-n3cnnn3)cc2)CC1	0	0	0	0	-
O=C1C(Nc2cccc(O)c2)=C(N2CCCCC2)C(=O)c2ccccc21	0	0	?	32µM	?
O=c1[nH]c2ccc(Cl)cc2c(-c2ccccc2)c1N1CCOCC1	0	0	0	0	?
O=C(NC1CCCCC1)C(=S)NCc1ccccc1	0	0	0	0	0
CC(C)Cc1nc(N2CCN(C(=O)C(C)C)CC2)c(C#N)c2c1CCC2	1.4µM	0	0	0	?
COc1ccc(-c2nc(-c3ccccc3)oc2Nc2c(C)cccc2C)cc1	0	-	0	0	0
CN=C1S/C(=C\c2ccc(N3CCCC3)c(F)c2)C(=O)N1C	0	0	0	71µM	0
C=CCNC(=S)Nc1ccc(C)cc1[N+](=O)[O-]	?	0	0	0	0
O=C1COc2ccc(C(=O)COC(=O)c3ccc([N+](=O)[O-])cc3Cl)cc2N1	-	0	-	-	-
CCC(=O)Nc1ccc(C(=O)CSc2nnc(-c3ccccc3F)n2CCc2ccccc2)cc1	?	0	0	0	22.4µM
Cc1ccc(Sc2ccc(C(=O)N3CCOCC3)cc2[N+](=O)[O-])cc1	0	0	0	0	-
Clc1ccccc1Nc1nc2ccccc2o1	-	0	-	-	-
Cc1ccc(N=Nc2c(C)[nH]n(C(N)=S)c2=O)cc1	0.32µM	?	0.89µM	0	?
SMILES	RORg inh	PLK1 PBD block	Gal4-VP16 FLuc	Sfp inh	ALDH1A1 block
CCC(Nc1ncnc2ccc(-c3c(C)noc3C)cc12)c1ccccc1 (stereo not drawn)	?	-	?	0	-
Cc1cc(C)nc(-n2nc(C)cc2NC(=O)CNC(C)c2ccccc2)n1 (stereo not drawn)	1.58µM	0	0	0	?
CC(C)Cc1nc(N2CCN(C(=O)c3ccco3)CC2)c(C#N)c2c1CCC2	0	0	?	45µM	?
CCCCN(CC)CCOc1cccc2ccccc12	-	-	-	?	0
CCC(=O)[C@]12O[C@@]3(C4C(=O)OCCC41)N(CC)C(C)=C(C(=O)OC)C(c1ccccc1)N3C2=O (stereo partly drawn)	0[10 µM]	-	0[10 µM]	0	0[13.5 µM]
O=c1c(O)cccc2cc(O)c(O)c(O)c12	0	8.44µM	0	6.31µM!	8.91µM
O=C(N/N=C/c1ccco1)c1ccccn1	0	0	0	50µM	0
O=C(Nc1nnc(SCc2ccc(F)cc2)s1)C1Cc2ccccc2CN1C(=O)c1ccco1 (stereo not drawn)	?	26.7µM	?	0	0
C/C(=N/Nc1nc(-c2ccccc2)cc(-c2ccccc2)n1)c1ccc(N)cc1	10µM	-	?	0	0
COc1ccc(NCC(=O)N/N=C2\CCc3ccccc32)cc1	0	0	0	0	?
COc1ccc(CN=CC2=C(O)CNC2=O)cc1	0	0	0	0	0
COc1ccc(Nc2nc(C)cc(C)c2C(N)=O)c(OC)c1	?	0	0	40µM	0
Cc1ccc(NC2=NCC(=O)N2Cc2ccc3c(c2)OCO3)c(C)c1	0	0	0	0	0
CCn1c(SCc2ccc(C#N)cc2)nnc1-c1cccc(Cl)c1	0	0	0	0	0
COc1ccc(N2CCN(c3nc4c(c(=O)n(C)c(=O)n4C)n3Cc3ccccc3)CC2)cc1	0	0	0	0	?
COc1ccc(C2CC(c3cccs3)=Nc3ccccc3S2)cc1 (stereo not drawn)	?	0	?	22.4µM	0
C/C(=N\NC(=O)c1ccc(OC2CCCC2)cc1)c1ccc(O)cc1	14.1µM	0	?	0	-
Cc1ccn2c(-c3n[nH]c(=S)n3Cc3ccccc3)c(C)nc2c1	0	0	0	0	?
CC(C)c1ccc(/C=C/C(=O)Nc2nncs2)cc1	13µM	0	0	0	0
CN(C)S(=O)(=O)n1cc(/C=C(\NC(=O)c2ccccc2F)C(=O)N2CCCCC2)c2ccccc21	-	0	-	-	-
O=C(NCCCN1CCCC1)c1ccc(Cn2c(=S)[nH]c3ccc(Br)cc3c2=O)cc1	0	-	0	0	22µM
O=S(=O)(N/N=C/c1ccccc1F)c1ccccc1	0	15µM	0	0	0
CCCCN1CN(Cc2ccccc2)CNC1=S	4.5µM	0	5µM	0	0
NC(=O)Cc1ccc(Nc2nnc(-c3ccccc3)c3ccccc23)cc1	?	0	22µM	?	0
COCCNc1nnc(SCC(=O)NNC(=O)c2ccc([N+](=O)[O-])cc2)s1	-	0	-	-	-
CCCC(=O)NC(c1ccco1)c1cc(Cl)c2cccnc2c1O (stereo not drawn)	4µM	0	3.5µM	0	0
O=C(N/N=C/c1ccncc1)c1cc2ccccc2cc1O	?	0	0	0	-
Cc1cc(C)nc(SCc2nnc(SCC(N)=O)n2Cc2ccco2)n1	0	0	0	0	0
CCCCCCC(=O)NNC(=O)c1c(O)c2ccccc2n(CC)c1=O	11µM	0	?	0	0
COc1cc2c(c(OC)c1OC)-c1ccc(OC)c(=O)cc1[C@@H](NC=O)CC2	0	-	0	0	-
